Laboratory results from PubChem BioAssay (NCI).
About 83,000 compounds went through this panel and 20% of them were active in at least one assay; those are over-represented in the sample as a whole.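 Each cell line was grown in a 96-well plate and treated with one concentration of compound for 48 hours. Values below 10 were considered active.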 A number with no mark means an inactive call. The source made the active and inactive calls.

Columns and labels:
Assay in all cases: NCI-60 one-dose screen, 48 h (100 = growth as untreated, 0 = no growth, -100 = all killed)
HT29 colon = conditions: 10 µM unless noted
SNB-19 CNS = conditions: 10 µM unless noted
U251 CNS = conditions: 10 µM unless noted
PC-3 prostate = conditions: 10 µM unless noted
UACC-62 melanoma = conditions: 10 µM unless noted
LOX IMVI melanoma = conditions: 10 µM unless noted
SK-MEL-28 melanoma = conditions: 10 µM
SK-MEL-2 melanoma = conditions: 10 µM unless noted
SNB-75 CNS = conditions: 10 µM unless noted
SK-MEL-5 melanoma = conditions: 10 µM unless noted

Row | Compound | growth (HT29 colon) | growth (SNB-19 CNS) [%] | growth (U251 CNS) | growth (PC-3 prostate) | growth (UACC-62 melanoma) | growth (LOX IMVI melanoma) | growth (SK-MEL-28 melanoma) | growth (SK-MEL-2 melanoma) | growth (SNB-75 CNS) [%] | growth (SK-MEL-5 melanoma)
1 | Cc1c(-c2csc(-n3nc(C(F)(F)F)cc3C(F)(F)F)n2)no[n+]1[O-] | 99.2% | 94.1 | 104% | 98.6% | 89.5% | 99% | 102% | 99.4% |  | 
2 | O=C(CN1C=NC2C(N3CCOCC3)=NC=NC21)c1ccc(Br)cc1 (configuration not stated) | 107% | 97.2 | 99.8% | 95.5% | 93.1% | 97.3% | 111% | 94.4% |  | 
3 | CC(=O)SC1CC(=O)C=C2CCC3C4CCC(=O)OC4(C)CCC3C21C (configuration not stated) | 101% |  | 99.4% | 94% |  | 97.8% | 120% | 106% | 84.2 | 
4 | CC(C)Cn1c2c(c(=S)[nH]c1=O)CCC2 | 111% | 97.6 | 102% | 104% | 96.1% | 101% | 118% | 98.2% |  | 
5 | CCN1C(=O)N(CC)C2C1NN=c1s/c(=C3\C(=O)N(CC(C)(C)C)c4ccccc43)c(=O)n12 (configuration not stated) | 6.57% (active) | 33.1 | 21% | 20.8% | 36.1% | 38.7% | 64% | 53.6% |  | 
6 | CC(C)[C@H](NC(=O)Cn1cc(C(=O)O)nn1)C(=O)O |  | 105 | 100% | 94.1% | 103% | 104% | 111% | 127% | 104 | 98.6%
7 | COc1ccc2[nH]c(O)c(N=NC(=O)c3oc4ccccc4c3C)c2c1 | 27.3% | 42.7 | 2.05% (active) | 21.8% | 34.3% | 16.3% | 15.8% | 70.9% |  | 
8 | CN1C(=O)N(C)C2(c3ccccc3)n3c(s/c(=C\c4ccccc4)c3=O)=NNC12c1ccccc1 (configuration not stated) | 95.5% | 98 | 96.4% |  | 81.2% | 86.2% | 101% | 99.7% |  | 
9 | CN1C(=O)N(C)C2Nn3c(s/c(=C\c4ccc(Cl)cc4Cl)c3=O)=NC21 (configuration not stated) | 37% | 64 | 61.4% | 38.9% | 47.1% | 58.3% | 62.1% | 89.2% |  | 
10 | NC(CCc1nc2ccccc2c(=O)[nH]1)C(=O)O (configuration not stated) | 104% | 98.3 | 96.6% | 102% | 100% | 102% | 110% | 102% |  | 
11 | Clc1ccc(Nc2nnc(-c3ccc4c(c3)OCO4)o2)cc1 | 95% |  | 102% | 107% | 88.9% | 89.9% | 114% | 102% | 121 | 104%
12 | COc1cc(/C=C/C(=O)N2c3ccccc3CC2C)c(OC)c2c1OCO2 (configuration not stated) | 83.8% |  | 87.6% | 68.7% | 84.5% | 94.3% | 90.7% | 98.6% | 97.2 | 
13 | CCCCCCCCCCOC(=O)c1ccccc1C(=O)OCCCC | 105% |  | 101% | 90.4% |  | 102% | 119% | 111% | 81.9 | 
14 | COc1ccc(-c2nnc(COc3ccc(C(=O)/C=C/c4ccco4)cc3)o2)cc1 | 20.3% |  |  | 86.2% | 85.9% | -30.5% (active) | 90.9% | 132% | 60.1 | 
15 | COc1cc(/C=C2\Oc3cc(OCCCN4CCCC4)ccc3C2=O)cc(OC)c1 | -42.4% (active) | 64.7 | 18.3% |  | 71.1% | -78% (active) | 73.5% | 108% |  | 
16 | O=C(N=Nc1c(O)[nH]c2ccccc12)c1oc2ccccc2c1CN1CCN(c2ccccc2)CC1 | 15.8% | 18.6 | -22.2% (active) | -22.2% (active) | 4.02% (active) | 2.72% (active) | -31.8% (active) | 72.9% |  | 
17 | C=CCN1C(=O)/C(=c2\sc3n(c2=O)NC2C(N=3)N(CC)C(=O)N2CC)c2ccccc21 (configuration not stated) | 19.9% | 44.5 | 45.8% | 30.5% | 35.5% | 47.7% | 59.9% | 65.9% |  | 
18 | COc1ccc(-c2cn[nH]c2-c2ccc(OC)c(O)c2)cc1 | 94.3% |  | 63.1% | 84% | 66% | 59.5% | 89.1% | 42% | 87.6 | 
19 | CCN1C(=O)N(c2ccccc2)C2Nn3c(s/c(=C4\C(=O)N(C(C)C)c5ccccc54)c3=O)=NC21 (configuration not stated) | 105% | 96 | 104% |  | 97.5% | 100% | 118% | 102% |  | 

Row | Compound | growth (HT29 colon) | growth (SNB-19 CNS) [%] | growth (U251 CNS) | growth (PC-3 prostate) | growth (UACC-62 melanoma) | growth (LOX IMVI melanoma) | growth (SK-MEL-28 melanoma) | growth (SK-MEL-2 melanoma) | growth (SNB-75 CNS) [%] | growth (SK-MEL-5 melanoma)
20 | CN1C(=O)N(C)C2C1NN=c1s/c(=C\c3ccc([N+](=O)[O-])cc3)c(=O)n12 (configuration not stated) | 25.9% | 54 | 69.8% | 45.8% | 39.4% | 51.3% | 76.9% | 64.6% |  | 
21 | S=C1NC2(c3ccccc3)CCC(=S)N2c2ccccc21 (configuration not stated) | 105% | 97.6 | 95% | 96.7% | 92% | 99.7% | 114% | 97.1% |  | 
22 | CC1=NCC2NC(=O)NC(C)=C12 (configuration not stated) | 108% | 98.9 | 103% |  | 95.2% | 101% | 114% | 101% |  | 
23 | CCCc1c(C)c2sc(=O)[nH]c2[nH]c1=O | 110% |  | 99.5% |  | 105% | 100% | 110% | 108% | 99.1 | 100%
24 | CC[C@@H](C)[C@H](NC(=O)Cn1cc(CNC(=O)[C@@H](NC(=O)OCc2ccccc2)C(C)C)nn1)C(=O)O |  |  | 104% | 97.2% | 100% | 99.7% | 113% | 110% | 101 | 102%
25 | c1ccc2c(c1)oc1cc3sccc3nc12 | 106% | 98.3 | 92% | 93.4% | 94.2% | 96.8% | 109% | 95.3% |  | 
26 | C=C[C@@H]1CCC/C=C/[C@@H]2C[C@H](O)C[C@H]2[C@H](O)/C=C/C(=O)O1 |  | 33.4 | 25.3% | 30.3% | 22.1% | -63.6% (active) | 6.18% (active) | -1.5% (active) | 33.8 | -90.1% (active)
27 | CCCSC1=NC2C(N(CC)C(=O)N2CC)N1/N=C/C=C/c1ccccc1[N+](=O)[O-] (configuration not stated) | 9.1% (active) | 29.6 | 21.7% |  | 36.6% | 37.7% | 63.5% | 48.6% |  | 
28 | CCn1c(SCC(=O)Nc2cc(C(F)(F)F)ccc2Cl)nc2ccccc2c1=O | 15.7% |  | 47.9% | 17.5% | -79.1% (active) | -7.15% (active) | -28.6% (active) | 87.3% | 13.4 | 25.7%
29 | NC(=O)CSc1nc(-c2ccc(F)cc2)cc(-c2ccco2)n1 |  | 106 | 99.2% | 89.1% | 95.4% | 96.4% | 115% | 101% | 99.2 | 103%
30 | CC[C@H](C)[C@@H](C(=O)OC)n1cc(CNC(=O)[C@@H](Cc2ccccc2)NC(=O)OCc2ccccc2)nn1 |  | 93.2 | 91.5% | 100% | 94.6% | 99.5% | 110% | 105% | 101 | 103%
31 | CN1C(=O)N(C)C2C1NN=c1s/c(=C\c3ccc(Cl)cc3Cl)c(=O)n12 (configuration not stated) | 15% | 26.5 | 27.5% | 20% | 30% | 19.7% | 58.7% | 57% |  | 
32 | O=C(Nc1ncc(Cc2cccc(C(F)(F)F)c2)s1)C1COc2ccccc2O1 (configuration not stated) | 84.9% |  | 83.8% |  | 65.3% | 94.8% | 87.5% | 88% | 83.3 | 89.8%
33 | O=C(CN1C=NC2C(N3CCOCC3)=NC=NC21)c1cccc2ccccc12 (configuration not stated) | 111% | 96.7 | 101% |  | 85.5% | 91.9% | 109% | 99% |  | 
34 | O=C1N=c2ccccc2=C1c1sc(=Nc2ccccc2)n(Nc2ccccc2)c1O | 112% | 101 | 97.5% | 97.3% | 92.1% | 100% | 112% | 103% |  | 
35 | CN1C(=O)N(C)C2C1NN=c1s/c(=C\c3c[nH]c4ccccc34)c(=O)n12 (configuration not stated) | 11.3% | 27.3 | 14.5% | 23.4% | 38.3% | 22.3% | 69.4% | 52.5% |  | 
36 | COc1ccc(/C=c2\sc3n(c2=O)NC2C(N=3)N(C)C(=O)N2C)cc1 (configuration not stated) | 103% | 94.1 | 101% | 95.6% | 89.1% | 92.8% | 104% | 103% |  | 
37 | CCCN1C(=O)N(CCC)C2C1NN=c1s/c(=C3\C(=O)N(C(C)C)c4ccccc43)c(=O)n12 (configuration not stated) | 18.8% | 47.9 | 48.4% | 35.8% | 31.5% | 41.1% | 60.7% | 49.4% |  | 
38 | O=C(c1nc2ccccc2[nH]1)C1C(c2ccc([N+](=O)[O-])cc2)C2CC3CCCCC3N2[C@@]12C(=O)Nc1cc(Cl)ccc12 (some centres not stated) | 18.5% |  | 25.5% | 22.3% | 20.5% | 25.1% | 44.9% | 48.3% | 27.4 | -57.1% (active)
